Compound activity from PubChem.
Only some compounds are listed: those with a hit (about 2.4% of all), similar ones and a draw of the others.
Cruzain noTriton – inhibitors of Trypanosoma cruzi cruzain without detergent | P25779 | purified cruzain, Z-FR-AMC fluorescence, no detergent | Potency, µM, for inactives: max response, negative = inhibition, usual class: inhibitors | actives 2.3% (n = 200,000);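 note: plate controls were enzyme without inhibitor for no effect and buffer without enzyme for full effect; nearly all actives have a fitted effect of over 40% in size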
Target sequence (P25779 123-467 limits assumed): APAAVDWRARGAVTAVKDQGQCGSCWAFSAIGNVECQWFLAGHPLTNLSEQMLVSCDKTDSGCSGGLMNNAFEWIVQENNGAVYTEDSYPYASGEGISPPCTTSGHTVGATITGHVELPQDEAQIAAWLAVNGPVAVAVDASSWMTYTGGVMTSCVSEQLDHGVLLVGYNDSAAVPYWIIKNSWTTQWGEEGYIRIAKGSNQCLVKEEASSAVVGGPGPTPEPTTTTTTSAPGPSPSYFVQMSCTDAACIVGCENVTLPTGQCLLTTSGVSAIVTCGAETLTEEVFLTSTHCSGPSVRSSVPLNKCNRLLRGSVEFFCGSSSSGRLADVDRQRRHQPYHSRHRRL
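Detergent-free condition (0.00005% Triton X-100) in acetate buffer pH 5.5 with DTT. 1.5 nM enzyme and compound were pre-mixed 15 min, then 2 uM Z-FR-AMC substrate added; reaction progress from fluorescence change between first and third reads (60 s).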
Cruzain inh Det – blocks cruzain activity in presence of Triton detergent | P25779 | purified cruzain, Z-FR-AMC fluorescence, 0.01% Triton | Potency, µM, inactives show max response, negative = inhibition, actives largely listed as inhibitors | actives 0.43% (n = 200,000);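 note: plate controls were neutral wells for no effect and buffer without enzyme for full effect; nearly all actives have a fitted effect of over 40% in size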
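Cruzain (1.5 nM) preincubated 15 min at RT with compound in 100 mM sodium acetate pH 5.5, 5 mM DTT, 0.01% Triton X-100. Reaction started with 2 uM Z-FR-AMC; AMC fluorescence (ex 360/em 450 nm) change over 60 s gave rate.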
* hit, by the source's call; ! = not confirmed by another sample. Calls come from the whole dose curve; as a rule, active = well fitted curve in the direction sought with a large enough effect; inconclusive = small, poorly fitted or top-dose-only effect, or another doubt; inactive = no such curve, though single readings can be large; an effect the other way counts as inactive or inconclusive. Potency is the fitted concentration of half-maximal effect.

`CCc1c(C)c2ccc(O)c(CN3CCN(c4ccccc4)CC3)c2oc1=O` gave Cruzain noTriton -14% and Cruzain inh Det -6%.
For CCOc1ccc(C(CC(=O)O)N2Cc3ccccc3C2=O)cc1OC (configuration not stated) the results were Cruzain noTriton 3% and Cruzain inh Det -1%.
Screening CCOc1ccc(OCC(=O)NCCc2nc3ccccc3[nH]2)cc1 returned Cruzain noTriton 0.79µM* and Cruzain inh Det 5µM*.
For CCOC(=O)c1c(C)c(-c2ccccc2)n(CC(=O)NC(CC)Cc2ccccc2)c1C (configuration not stated) the results were Cruzain noTriton 0% and Cruzain inh Det 0%.
Screening Cc1ccc(-n2c(=O)c3ccc(C(=O)NCc4ccco4)cc3n(Cc3ccc(Cl)cc3)c2=O)cc1 returned Cruzain noTriton -9% and Cruzain inh Det -4%.
For Cc1cc2ccccn2c1C(C[N+](=O)[O-])c1ccc(N(C)C)cc1 (configuration not stated) the results were Cruzain noTriton 25µM* and Cruzain inh Det -10%.
`Cc1ccc(S(=O)(=O)NCC(=O)OC2CCOC2=O)cc1` (configuration not stated) gave Cruzain noTriton -25% and Cruzain inh Det -12%.
`Cc1cccc(C(=O)Nc2ccc(-c3nc4cc(C(C)C)ccc4o3)cc2)c1` gave Cruzain noTriton -13% and Cruzain inh Det -2%.
`CCOC(=O)OC(C)OC(=O)C1N2C(=O)C(NC(=O)C(N)c3ccccc3)C2SC1(C)C` (configuration not stated) gave Cruzain noTriton 4% and Cruzain inh Det 1%.
O=C(c1cc(-c2cccnc2)nc2ccccc12)N1CCCc2ccccc21 was read as Cruzain noTriton -9% and Cruzain inh Det -10%.
`Cc1ccc(C(=O)ON=C2CCN(c3ccc([N+](=O)[O-])cc3)CC2)cc1` gave Cruzain noTriton 32µM* and Cruzain inh Det -3%.
Screening Cc1cc(N2CCC(C)CC2)nc2ccc(NC(=O)CCC(=O)N3CCN(c4ccccc4F)CC3)cc12 returned Cruzain noTriton -7% and Cruzain inh Det -13%.
`CC(=O)O[C@@H](C)C#C[Si](C)(C)c1ccccc1` gave Cruzain noTriton -2% and Cruzain inh Det 2%.
Cc1cc2c(cc1C)CSC(c1c(O)ccc3ccccc13)SC2 was read as Cruzain noTriton inconclusive and Cruzain inh Det 3%.
CC1=NCCc2c1[nH]c1cc(O)ccc21 was read as Cruzain noTriton 13µM*! and Cruzain inh Det 28µM*!.
`Cc1nn(C(C)C(=O)NC2CCC(C)CC2)c(=O)c2c1sc1ccccc12` (configuration not stated) gave Cruzain noTriton 1% and Cruzain inh Det -12%.
Screening Cc1ccc(C(=O)Nc2ccc3oc(-c4ccccc4C)nc3c2)cc1 returned Cruzain noTriton -4% and Cruzain inh Det -5%.
`Cc1ccc2ncc(C(=O)c3ccc(C)c(C)c3)c(S(=O)(=O)c3ccc(F)cc3)c2c1` gave Cruzain noTriton inconclusive and Cruzain inh Det -6%.
For Cc1ccc(NC(=O)c2cccc(N3CCCS3(=O)=O)c2)cc1C the results were Cruzain noTriton 3% and Cruzain inh Det -2%.
Cc1ccc(NC(=O)CSc2ncc(S(=O)(=O)c3ccc(C(C)C)cc3)c(=O)[nH]2)cc1C was read as Cruzain noTriton 2% and Cruzain inh Det 0%.
O=C(Nc1ccccc1N1CCN(c2ccccc2)CC1)C12CC3CC(CC(C3)C1)C2 was read as Cruzain noTriton 25µM* and Cruzain inh Det 5%.
Screening Cc1ccc(S(=O)(=O)N2CCCCC2)cc1NC(=O)COC(=O)CNC(=O)c1cc(Cl)cc([N+](=O)[O-])c1 returned Cruzain noTriton 20µM* and Cruzain inh Det 10µM*.
Screening O=C(c1ccc(-c2ccc([N+](=O)[O-])cc2)o1)N1CCCCC1 returned Cruzain noTriton -5% and Cruzain inh Det -7%.
CCCOC(=O)CSc1nnc2ccc3ccccc3n12 was read as Cruzain noTriton -1% and Cruzain inh Det -4%.
Screening O=c1/c(=C\c2cccn2-c2ccccc2)sc2nc3ccccc3n12 returned Cruzain noTriton inconclusive and Cruzain inh Det 3%.
CCc1ccc(NCc2cc3cc4c(cc3n(CC(=O)Nc3cccc(OC)c3)c2=O)OCO4)cc1 was read as Cruzain noTriton 25µM* and Cruzain inh Det -5%.
Screening O=C(Cn1cnc2sc(-c3ccccc3)cc2c1=O)NCc1ccccc1 returned Cruzain noTriton 16µM* and Cruzain inh Det 1%.
C=CCNc1sc(C(=O)c2ccc(Br)s2)c(N)c1C#N was read as Cruzain noTriton 16µM* and Cruzain inh Det -1%.
Screening COc1cccc(C(=O)COc2ccc3c(C)c(Cc4ccccc4)c(=O)oc3c2C)c1 returned Cruzain noTriton inconclusive and Cruzain inh Det -8%.
C[C@@H](C(=O)Nc1ccc2ccccc2c1)[C@H]1C[C@]1(C)[C@H](NS(=O)(=O)c1ccc(-c2ccccc2)cc1)c1ccccc1 was read as Cruzain noTriton 3.2µM* and Cruzain inh Det 1%.
Screening O=C(CCc1ccccc1)Nc1ccc(N2CCCCC2)cc1 returned Cruzain noTriton 12% and Cruzain inh Det -3%.
`Fc1ccc2ncc3c(-c4ccccc4)n[nH]c3c2c1` gave Cruzain noTriton -9% and Cruzain inh Det -3%.
For CCOC(=O)C1=C(C)Nc2sc(C(=O)c3ccc(OC)cc3)c(N)c2C1c1ccc(C(=O)OC)cc1 (configuration not stated) the results were Cruzain noTriton 32µM* and Cruzain inh Det -3%.
For COc1cccc(CN2C(=O)C3(SCC(=O)N3c3ccc(C(C)C)cc3)c3ccccc32)c1 (configuration not stated) the results were Cruzain noTriton inconclusive and Cruzain inh Det -6%.
`O=C(NC(=S)Nc1ccc2c(c1)C(=O)c1ccccc1C2=O)c1ccc(F)cc1` gave Cruzain noTriton 4µM* and Cruzain inh Det 0%.
`Cc1ccc(-c2c(C)cc3oc(=O)cc(-c4ccccc4)c3c2C)cc1` gave Cruzain noTriton inconclusive and Cruzain inh Det 3%.
`Cc1nn(-c2ccccc2)c(OC(=O)C(C)(C)C)c1Sc1ccccc1` gave Cruzain noTriton -6% and Cruzain inh Det 0%.
Cc1ccc(/C=N/NC(=O)c2cc3c(ccc4ccccc43)o2)cc1[N+](=O)[O-] was read as Cruzain noTriton 6.3µM* and Cruzain inh Det -2%.
Screening CCc1ccc(NCc2cc3ccc(OC)cc3n(CC(=O)Nc3c(C)cc(C)cc3C)c2=O)cc1 returned Cruzain noTriton 3% and Cruzain inh Det -2%.
Cc1ccccc1OC(=O)CSc1nnc(-c2ccc3c(c2)OCO3)o1 was read as Cruzain noTriton 4% and Cruzain inh Det -6%.
COc1ccc(OCC(=O)N(C)Cc2ccccc2)cc1 was read as Cruzain noTriton 0% and Cruzain inh Det 4%.
For Cc1ccc(CN(Cc2cccn2-c2nnc(N3CCCC3=O)s2)C(=O)Nc2ccccc2Cl)cc1 the results were Cruzain noTriton 5% and Cruzain inh Det -3%.
COc1ccc(/C=N/Nc2ccc([N+](=O)[O-])cc2)cc1Cn1cc([N+](=O)[O-])cn1 was read as Cruzain noTriton 20µM* and Cruzain inh Det -2%.
For Cc1cccc(C)c1NC(=O)CSc1ncc2c(n1)-c1ccc(Cl)cc1N(Cc1ccccc1)S2(=O)=O the results were Cruzain noTriton -12% and Cruzain inh Det 2%.
`O=C(COC(=O)c1cccs1)Nc1ccccc1` gave Cruzain noTriton -1% and Cruzain inh Det 2%.
For CCCC[C@@H](C=O)NC(=O)[C@H](CC(C)C)NC(=O)[C@H](CC(C)C)NC(C)=O the results were Cruzain noTriton 0.0032µM* and Cruzain inh Det inconclusive.
Screening CCCC1=NN2C(=N)/C(=C\c3cc(C)n(-c4cc(C)cc(C)c4)c3C)C(=O)N=C2S1 returned Cruzain noTriton inconclusive and Cruzain inh Det -7%.
